High-throughput results as filed in PubChem BioAssay.
Pol eta inh: qHTS for Inhibitors of Polymerase Eta. DNA polymerase eta (Homo sapiens), Q9Y253. recombinant Pol eta, fluorescent DNA replication assay. AID 588591, 2011. 390,000 tested, 1.2% active. Potency, µM (top dose mostly 114 µM), without a hit: top-dose activity change, negative = inhibition, usual class: inhibitors; also: % is scaled to controls: 0 for no effect and ±100 for the full control effect
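Pol eta (10 nM) was preincubated with compounds for 15 min at room temperature, after which fluorescent replication substrate (50 nM final) was added to start the reaction. Fluorescence was read kinetically at 0 and 10 min.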
Pol iota inh: qHTS for Inhibitors of Polymerase Iota; DNA polymerase iota (Homo sapiens), Q9UNA4; Pol iota fluorescent replication assay, 10 min; Potency, µM (highest dose often 115 µM), for inactives: at the top dose activity, negative = inhibition, hits mostly inhibitors; 390,000 tested, 1% active
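Fluorescent replication assay read twice, at 0 min and 10 min after adding 50 nM (final) substrate. Enzyme (10 nM) and compounds were first incubated 15 min at room temperature; enzyme-free buffer wells were negative controls.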
GLS inh: qHTS for Inhibitors of Glutaminase (GLS). Glutaminase kidney isoform, mitochondrial (Homo sapiens), O94925. 410,000 tested, 0.21% active. GLS enzymatic activity, qHTS titration. Potency, µM (series often up to 45.5 µM), for inactives: top-dose activity change, negative = inhibition, usual class: inhibitors; also: % is scaled to controls: 0 for no effect and ±100 for the full control effect
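Assay buffer: 45 mM KH2PO4 pH 8.2, 0.02% Tween-20. hKGA acts on L-glutamine (1 mM solution added); product glutamate is reported by an oxidase/peroxidase Amplex Red coupling, with fluorescence taken at baseline and 30 min.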
Pol kappa inh: qHTS for Inhibitors of Polymerase Kappa | DNA polymerase kappa (Homo sapiens), Q9UBT6 | Potency, µM (series often up to 107 µM), without a hit: top-dose activity, negative = inhibition, usual class: inhibitors | 400,000 tested, 0.53% active | purified Pol kappa, fluorescent DNA synthesis assay, 10 min; also: % is scaled to controls: 0 for no effect and ±100 for the full control effect
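Kinetic fluorescence readout at 0 and 10 min followed reaction start with substrate at 50 nM final. Beforehand, enzyme (10 nM Pol kappa) stood 15 min with compound at room temperature; buffer-only wells were negative controls.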
POLB inh: qHTS Assay for Inhibitors of DNA Polymerase Beta. P06746. Pol beta primer extension/strand displacement, fluorescence kinetic. Potency, µM (titrated, usually from 114 µM), inactives show top-dose activity change, negative = inhibition, most hits filed as inhibitors. 340,000 tested, 1.3% active; also: % is scaled to controls: 0 for no effect and ±100 for the full control effect
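Values derive from four-parameter Hill fits of normalized kinetic data: reads at 0 and 10 min following addition of 50 nM substrate to 10 nM Pol beta preincubated 15 min with compound.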
KAT2A inh: qHTS Assay for Inhibitors of GCN5L2. 390,000 tested, 0.21% active. Histone acetyltransferase KAT2A (Homo sapiens), Q92830. AID 504327, 2011. Potency, µM (series often up to 58.9 µM), for the others: at the top dose activity change, negative = inhibition, hits mostly inhibitors. GCN5L2 HAT assay, ThioGlo1 CoA-SH fluorescence; also: % is scaled to controls: 0 for no effect and ±100 for the full control effect
Target sequence (Q92830 whole entry, looked up): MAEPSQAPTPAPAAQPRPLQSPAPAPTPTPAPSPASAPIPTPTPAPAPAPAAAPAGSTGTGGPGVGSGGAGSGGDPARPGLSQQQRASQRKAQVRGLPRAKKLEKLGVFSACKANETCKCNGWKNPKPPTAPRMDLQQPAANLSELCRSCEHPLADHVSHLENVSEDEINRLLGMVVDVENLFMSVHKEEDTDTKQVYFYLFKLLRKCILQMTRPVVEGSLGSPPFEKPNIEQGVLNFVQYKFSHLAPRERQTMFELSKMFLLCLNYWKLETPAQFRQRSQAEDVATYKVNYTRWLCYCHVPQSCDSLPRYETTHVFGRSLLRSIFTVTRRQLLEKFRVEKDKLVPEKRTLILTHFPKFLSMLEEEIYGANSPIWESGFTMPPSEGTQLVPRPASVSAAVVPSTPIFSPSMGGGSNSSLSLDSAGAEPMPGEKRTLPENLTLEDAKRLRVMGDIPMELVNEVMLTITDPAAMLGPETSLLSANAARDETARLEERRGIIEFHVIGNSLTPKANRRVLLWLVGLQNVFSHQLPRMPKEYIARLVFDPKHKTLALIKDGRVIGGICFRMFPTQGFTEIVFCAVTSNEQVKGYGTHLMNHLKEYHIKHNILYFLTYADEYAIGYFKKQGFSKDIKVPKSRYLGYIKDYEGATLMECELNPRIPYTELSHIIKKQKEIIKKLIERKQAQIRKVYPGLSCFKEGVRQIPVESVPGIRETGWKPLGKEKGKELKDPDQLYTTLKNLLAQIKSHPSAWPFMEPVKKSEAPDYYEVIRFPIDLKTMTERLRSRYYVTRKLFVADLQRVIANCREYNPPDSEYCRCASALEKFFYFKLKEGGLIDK
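GCN5L2 (20nM final) in 50mM HEPES, 0.1mM EDTA pH 7.5, 0.01% Tween-20 was preincubated 15 min at room temperature with compound, then given ThioGlo1 (50uM), H3(1-25) peptide (75uM) and acetyl-CoA (70uM); CoA-thiol fluorescence (Ex340/Em540) was read at 0 and 20 min.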
Starred values were filed as active, the others as inactive; ? = inconclusive; . = no result given; ! = a repeat was not active; [ ] = another dose, or the depositor's remark. Compounds with a hit are over-represented: about 2.4% of the library has one in this group of screens. Calls follow the shape of the dose curve; as a rule, active = well fitted inhibition curve with a large enough effect; inconclusive = small, poorly fitted or top-dose-only effect, or another doubt; inactive = no such curve, though single readings can be large or run the other way. Potency is read from the fitted curve at half-maximal effect.

SMILES	Pol eta inh	Pol iota inh	GLS inh	Pol kappa inh	POLB inh	KAT2A inh
CCOC(=O)c1c(NC(=O)/C=C/C(=O)O)sc(C)c1-c1ccc(C(C)(C)C)cc1	22µM*	?	-1%	-12%	?	?
O=C(NCCCN1CCOCC1)c1cc(-c2ccc(F)cc2)nc2ccccc12	-9%	-2%	-15%	-17%	.	-1%
CN(CCOc1ccc(C[C@H](Nc2ccccc2C(=O)c2ccccc2)C(=O)O)cc1)c1ccccn1	-4%[57.1 µM]	-10%[58.9 µM]	.	-8%[19.4 µM]	4%[57.1 µM]	32µM*
O=C(/C=C/c1ccco1)NCc1ccc2c(c1)OCO2	-7%	6%	6%	-1%	20µM*	-6%
CCN(CC)c1ccc2nc3c4ccccc4c(=O)cc-3oc2c1	-24%	60%	-1%	-16%[60.1 µM]	?	1%
Cc1cc2ccc(=O)oc2cc1OC[C@@H](O)C(C)(C)O	.	.	.	-9%[19.4 µM]	.	.
COc1ccc(NC(=O)NNC(=O)c2ccc(-c3ccccc3)cc2)cc1	-16%	?	12%	-17%	7.9µM*	-14%
Cc1cc(-c2csc(N)n2)c(C)n1Cc1ccco1	1%	?	-9%	10µM*	-1%	?
CCOc1cc(/C=C2\CN(CC)C/C(=C\c3ccc(O)c(OCC)c3)C2=O)ccc1O	-2%	?	13µM*	-6%	-9%	-1%
COc1ccccc1CN(Cc1ccco1)c1cnc(S(C)(=O)=O)nc1C(=O)Nc1ccccc1Cl	-16%	18%	-4%	-6%	53%	-10%
COc1ccc(CCNC(=O)CSc2ccsc2[N+](=O)[O-])c(OC)c1	45µM*	?	-1%	-32%	?	-17%
Cc1ccccc1C(=O)Oc1cc(-c2ccc3c(c2)OCO3)cc(=O)c2c(C)oc(C)c12	-11%	?	6%	-6%	?	-13%
O=C(c1cccc(S(=O)(=O)NCc2ccccc2)c1)N1CCN(c2ccccc2Cl)CC1	-17%	89µM*	-10%	-8%	.	.
O=[N+]([O-])c1cccc(N/N=C/c2cccc(O)c2O)c1	?	105%	7.9µM*	-27%	?	-3%
CCN(CCC(=O)O)c1ccc(/C=C/c2ccnc3ccccc23)cc1	.	?	.	-12%	.	.
CCOC(=O)c1c(N)sc(=S)c2c1CCC2	?	?	19%	-29%	8.9µM*	-4%
Cc1cc(C)c(O)c(-c2cc(C(=O)Nc3cccnc3)[nH]n2)c1	-15%	?	?	-11%	56µM*	-4%
CCOc1ccc(-n2c(SCC(=O)Nc3cccc(Cl)c3)nc3c(oc4ccccc43)c2=O)cc1	-6%	7%	-6%	-11%	0%	-3%
O=c1c2ccccc2nc2sc(Nc3ccc(F)cc3)nn12	-8%	13%	-12%	-4%	.	-2%
CN(C)c1ccc(/C=C/C(=O)c2cccc(Br)c2)cc1	-18%	79µM*	41%	?	?	4%
CN(C)c1cccc2c1C(=O)c1ccccc1C2=O	-17%	11%	4%	-12%	8%	-3%
COc1cc2[nH]c3c(=O)n(CCN4CCCCC4)cnc3c2cc1OC	-2%	1%	35%	22µM*	-16%	-7%
COc1cccc(NC(=O)CCC(=O)N2Cc3ccccc3Oc3ncccc32)c1	-18%	-15%	-17%	-6%	9%	44%
O=C(CSc1ccsc1[N+](=O)[O-])NCc1ccccc1	79µM*	?	-11%	-25%	?	-5%
CC(/C=C1\SC(=S)N(CC(=O)O)C1=O)=C\c1ccccc1	?	?	1%	-2%[60.1 µM]	1%	?
SMILES	Pol eta inh	Pol iota inh	GLS inh	Pol kappa inh	POLB inh	KAT2A inh
O=C(c1cc(-c2ccccc2Cl)nc2ccccc12)N1CCC1	-13%	-11%	-5%	-5%	.	8%
COc1ccc(Cl)cc1NC(=O)c1cc2c(=O)n3ccccc3nc2s1	.	-25%	-17%	-7%	7.1µM*	35µM*
CCNC(=O)COc1ccc(/C=N/NC(=O)c2cccnc2)cc1OC	1%	-1%	9%	0%	45%	-19%
CCOC(=O)C1=C(O)/C(=C/c2cn(CC(=O)NCC3CCCO3)c3ccccc23)SC1=Nc1ccc(C)cc1 (stereo not given)	14µM*	?	-1%	-18%	.	.
O=C(CCC1CCCCC1)Nc1ccccc1-c1ccccc1	-16%	7%	-10%	-7%	3%	3.2µM*
O=c1cc(-c2ccc(O)cc2)oc2ccccc12	-2%	30%	-4%	0%	28µM*	2%
C#CCOc1c(Br)cc(/C=C2/C(=O)ON=C2C)cc1OC	-3%	54%	-13%	-4%	-8%	-8%
Cc1cc(C(=O)N/N=C/c2ccc(Br)o2)n[nH]1	-2%	?	-11%	-18%	-12%	-13%
Cc1c(CCC(=O)O)c(=O)oc2cc3occ(-c4ccc(Cl)cc4)c3cc12	22µM*	?	18%	-7%	?	-24%
Cc1ccccc1NC(=O)NC1(C(=O)N2CCOCC2)CCCCC1	-10%	-1%	-3%	-6%	-2%	-2%
CCC(C)N1C(=O)/C(=C/c2c(NCCCOC(C)C)nc3c(C)cccn3c2=O)SC1=S (stereo not given)	22µM*	13%	0%	-7%	28µM*	-2%
CC(C)(C)c1nnc(NS(=O)(=O)c2ccccc2)s1	.	.	3%	.	.	.
COc1ccc(N(CC(=O)NCCc2cccc(C)c2)S(=O)(=O)c2c(C)nn(C)c2C)cc1	-25%	15%	4%	-5%	1%	-3%
COc1ccc(CNC(=O)CCc2c(C)c3cc4c(C)c(C)oc4cc3oc2=O)cc1	-24%	13%	-7%	-6%	22µM*	-14%
O=C(Cc1ccc(-n2cccc2)cc1)NCc1cccs1	?	-29%	3%	-19%	45µM*	-4%
Nc1ccc(N)c(C(=O)O)c1	1.3µM*	2.5µM*	5.6µM*	6.3µM*	0.4µM*	7.9µM*
CC1=C(/C=C/C(C)=C/C=C/C(C)=C/C(=O)O)C(C)(C)CCC1O (stereo not given)	.	.	.	4%[19.4 µM]	.	-3%
